Source: PubChem BioAssay (National Center for Advancing Translational Sciences (NCATS))
TGFb inhibitor = qHTS for Inhibitors of TGF-b | 410,000 tested, 1.2% active | HepG2 CAGA-GFP TGF-b/SMAD3 reporter, GFP fluorescence, 18 h; TGF-beta stimulated, 500 pg/mL final | Potency, µM (titrated, usually from 46.1 µM), usual class: inhibitors; also: nearly all actives have a fitted effect of over 65% in size
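First, reporter cells (HEPG2 CAGA-GFP) rested 2 h at 37 degrees C. Next, compounds were pinned in and TGF-beta added to 500 pg/mL final. After 18 h, GFP was imaged per cell and summed per well.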
TDP1 cell CPT = qHTS for Inhibitors of human tyrosyl-DNA phosphodiesterase 1 (TDP1): qHTS in cells in presence of CPT | chicken DT40 Tdp1-/-;hTDP1 cells + 20 nM CPT, ATP luminescence, 48 h | Potency, µM (doses to about 46.2 µM), usual class: inhibitors | 420,000 tested, 12% active | AID 686979, 2013; also: nearly all actives have a fitted effect of over 55% in size
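Chicken DT40 Tdp1-/- cells stably complemented with human TDP1 were seeded at 400 cells/well in medium containing 20 nM camptothecin, exposed to pin-transferred compounds, and grown at 37 °C for at least 48 hr. Viability was read as ATP luminescence.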
TDP1 block = qHTS Assay for Inhibitors of Tyrosyl-DNA Phosphodiesterase (TDP1); Tyrosyl-DNA phosphodiesterase 1 (Homo sapiens), Q9NUW8; recombinant TDP1, AlphaScreen DNA substrate cleavage; Potency, µM (highest dose often 130 µM), usual class: inhibitors; 350,000 tested, 0.28% active; AID 485290, 2010; also: nearly all actives have a fitted effect of over 40% in size
Target sequence (Q9NUW8 whole entry, looked up): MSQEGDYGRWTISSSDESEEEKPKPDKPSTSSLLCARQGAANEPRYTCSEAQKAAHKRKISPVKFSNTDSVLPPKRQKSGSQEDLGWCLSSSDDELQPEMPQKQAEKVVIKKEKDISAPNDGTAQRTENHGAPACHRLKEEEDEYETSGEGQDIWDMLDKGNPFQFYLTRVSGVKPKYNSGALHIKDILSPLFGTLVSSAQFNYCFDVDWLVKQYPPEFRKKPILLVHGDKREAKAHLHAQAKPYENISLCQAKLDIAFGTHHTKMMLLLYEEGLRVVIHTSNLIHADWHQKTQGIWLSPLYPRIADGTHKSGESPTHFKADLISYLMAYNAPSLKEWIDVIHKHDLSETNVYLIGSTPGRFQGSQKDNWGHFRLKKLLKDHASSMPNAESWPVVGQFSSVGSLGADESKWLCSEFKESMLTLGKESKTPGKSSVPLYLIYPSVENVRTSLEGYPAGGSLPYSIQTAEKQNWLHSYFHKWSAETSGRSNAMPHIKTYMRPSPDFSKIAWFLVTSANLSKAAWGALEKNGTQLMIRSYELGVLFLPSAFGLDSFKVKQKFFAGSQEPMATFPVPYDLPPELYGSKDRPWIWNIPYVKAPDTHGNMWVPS
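Signal: AlphaScreen proximity between streptavidin donor and anti-FITC acceptor beads on intact substrate. Reaction: Tdp1 1 nM, substrate 15 nM final, 5 min RT after 15 min compound preincubation.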
IL1B secr inh = qHTS for Inhibitors of Inflammasome Signaling: IL-1-beta AlphaLISA Primary Screen; THP-1 LPS/ATP IL-1B secretion, AlphaLISA, 16 h; active compounds read low; activity change, % at 57.5 µM; 360,000 tested, 4.7% active; in the data active = activity change below about -50%; inconclusive = mostly about -30% to -49%
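THP-1 cells pretreated 1 hr with compounds (up to 57.5 uM final), then stimulated with LPS (250 ng/mL final) plus ATP (1.25 mM final); secreted IL-1B measured by AlphaLISA after 16 hr, decreased signal indicating inhibition.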
DT40 TDP1 no CPT = qHTS for Inhibitors of human tyrosyl-DNA phosphodiesterase 1 (TDP1): qHTS in cells in absence of CPT; DT40 Tdp1-/- hTDP1 cells, no CPT, ATP luminescence, 48 h; Potency, µM (top dose mostly 46.2 µM), actives largely listed as inhibitors; 420,000 tested, 15% active; also: nearly all actives have a fitted effect of over 55% in size
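Chicken DT40 Tdp1-/- cells stably complemented with human TDP1 were seeded at 400 cells/well with DMSO in place of 20 nM camptothecin. After compound pinning, cells grew at least 48 hr at 37 °C; viability read by CellTiter-Glo luminescence.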
HepG2 viability = qHTS for Inhibitors of TGF-b: Cytotox Counterscreen. HepG2 CAGA-GFP viability, ATP luminescence, 18 h. Potency, µM (top dose mostly 46.1 µM), most hits filed as cytotoxic. 410,000 tested, 0.76% active
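HepG2 CAGA-GFP cells (1000/well, DMEM with 1% FBS) received compound, then TGF-beta at 500 pg/mL final, and were incubated 18 hours at 37 degrees C. Viability was read by CellTiter-Glo luminescence. Media-only wells were set as complete cell-killing and DMSO as no toxicity.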
Each line names hits and unclear results; the compound was inactive in the other large screens. Compounds with a hit are over-represented: about 19% of the library has one in this group of screens. Unless noted, calls follow the shape of the dose curve; as a rule, active = well fitted curve in the direction sought with a large enough effect; inconclusive = small, poorly fitted or top-dose-only effect, or another doubt; inactive = no such curve, though single readings can be large; an effect the other way counts as inactive or inconclusive.

COc1cc(C2Nc3ccccc3C(=O)N2Cc2ccco2)cc(OC)c1OC (centres undefined)	TDP1 cell CPT inconclusive, DT40 TDP1 no CPT inconclusive (no result: IL1B secr inh)
O=C(Nc1ccnn1C1CCN(Cc2ccc3nonc3c2)CC1)c1cccc(F)c1	TGFb inhibitor inconclusive, TDP1 cell CPT inconclusive, IL1B secr inh inconclusive
Cc1cc(C)c2c(=N)c3ccccc3n(CCCCCCCCn3c4ccccc4c(=N)c4c(C)cc(C)nc43)c2n1	TGFb inhibitor inconclusive, TDP1 cell CPT 10µM, IL1B secr inh -52, DT40 TDP1 no CPT inconclusive (no result: TDP1 block)
C=C(C)CN1C(=O)C(C)SC1=NN=C1SCC(=O)N1C (centres undefined)	none (no result: TDP1 block)
O=C(NNC1CC(c2ccccc2)=NN1C(=O)c1ccccc1)c1ccccc1 (centres undefined)	TDP1 cell CPT 25.9µM, DT40 TDP1 no CPT 23.1µM
COC(=O)c1c(C)oc2ccc(N(C(=O)c3ccncc3)S(=O)(=O)c3c(C)cc(C)cc3C)cc12	TDP1 cell CPT 1.8µM, DT40 TDP1 no CPT 1.2µM (no result: TDP1 block, IL1B secr inh)
COC(=O)CC1Oc2ccc(C)cc2-n2cc(-c3ccc(C)cc3)nc21 (centres undefined)	TGFb inhibitor inconclusive, TDP1 cell CPT 16.4µM, DT40 TDP1 no CPT 13µM (no result: IL1B secr inh)
CC1=C(C(=O)OCC2CCCO2)C(c2coc3ccc(Cl)cc3c2=O)C2=C(CCCC2=O)N1 (centres undefined)	TGFb inhibitor inconclusive
COCCCNCCCOc1ccc(Cl)cc1C(C)(C)C	TGFb inhibitor inconclusive, TDP1 cell CPT 11.6µM, IL1B secr inh -89.2, DT40 TDP1 no CPT 18.4µM, HepG2 viability 15.8µM
CCN(CC)C1=CC2=CC(=C(C#N)C#N)CCC2CC1 (centres undefined)	DT40 TDP1 no CPT inconclusive
Cc1ccc(CNC(=O)CCCCn2c(=O)c3ccccc3n(Cc3ccc(C)cc3)c2=O)cc1	none (no result: IL1B secr inh)
CCOc1ccc2nc(N=NC3=C(O)CC(C)(C)CC3=O)sc2c1	TDP1 cell CPT 3.7µM, DT40 TDP1 no CPT 4.1µM
CC(C)CCNC(=O)c1ccc(NC(=O)N2CCCCc3ccccc32)cc1	none (no result: IL1B secr inh)
O=C1CCSc2ccc(S(=O)(=O)Nc3ccc(Cl)c(C(F)(F)F)c3)cc2N1	TGFb inhibitor inconclusive (no result: TDP1 cell CPT, IL1B secr inh, DT40 TDP1 no CPT)
O=C(NCC1Cc2cccc(-c3ncccn3)c2O1)C1CCCO1 (centres undefined)	none (no result: TGFb inhibitor, TDP1 block, IL1B secr inh, HepG2 viability)
CC12CCC(=O)N1C(C(=O)N1CCN(c3ccc([N+](=O)[O-])cc3)CC1)CS2 (centres undefined)	TDP1 cell CPT inconclusive, DT40 TDP1 no CPT 20.6µM
CC(=O)Nc1ccc(-c2csc(NC(=O)C3CCN(S(=O)(=O)c4cccs4)CC3)n2)cc1	TDP1 cell CPT 16µM, DT40 TDP1 no CPT 8.2µM
O=C(N/N=C/c1cccs1)c1ccc2ccccc2c1	TDP1 cell CPT 15µM, DT40 TDP1 no CPT 21µM
O=C(CCN1C(=O)/C(=C/c2cccs2)SC1=S)Nc1ccccn1	TDP1 cell CPT inconclusive, DT40 TDP1 no CPT inconclusive
CCOCCCNC(=O)/C(C#N)=C/c1cc(Br)c(O)c(Br)c1	TGFb inhibitor inconclusive, TDP1 cell CPT 4.11µM, IL1B secr inh inconclusive, DT40 TDP1 no CPT 1.64µM (no result: TDP1 block)
CN(C)C(=O)c1ccc(-c2nc(NCc3cccs3)c3ccccc3n2)cc1	TDP1 cell CPT inconclusive, DT40 TDP1 no CPT inconclusive (no result: TGFb inhibitor, IL1B secr inh, HepG2 viability)
CC(C)(C)C#CCn1c(/C=[N+](\[O-])C2CCCCC2)nc2ccccc21	TGFb inhibitor inconclusive, TDP1 cell CPT 12µM, DT40 TDP1 no CPT 18µM (no result: TDP1 block)
COc1cc(NC(=O)c2c(C)oc3c2C2=NCCN2C=N3)cc(OC)c1OC	TGFb inhibitor inconclusive, DT40 TDP1 no CPT inconclusive (no result: IL1B secr inh)
CCOc1ccc2nc3cc(N)ccc3c(N)c2c1	TDP1 cell CPT inconclusive, DT40 TDP1 no CPT 18µM (no result: TGFb inhibitor, IL1B secr inh, HepG2 viability)
O=C(Nc1ccc(Cl)cc1)N(Cc1cccs1)Cc1cccs1	TDP1 cell CPT 18µM, DT40 TDP1 no CPT inconclusive
